High-throughput results deposited in PubChem by several laboratories.
Beta apoptosis: blocks beta cell apoptosis. actives 0.8% (n = 300,000). AID 435005. INS-1E cytokine-induced death, ATP luminescence, 48 h; percent of positive-control rescue, neutral wells zero. protection from apoptosis, % (test concentration not listed);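 active = Every replicate reaches about 75%, or at least half do and their mean reaches it too, limit read from the data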;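 note: 0% = cytokine-treated negative control wells and 100% = positive control rescue; higher means more ATP so stronger rescue from cytokine killing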
Jurkat NFkB inh: lowers PMA/ionomycin-induced NF-kB signal in Jurkat cells | inhibition, % at 4 µM | actives 0.53% (n = 330,000) | PMA/ionomycin-induced NF-kB luciferase reporter, luminescence; in the data active = inhibition above about 50%
Gli-Sufu antag: Gli-Sufu pathway antagonism; AID 588413; actives 0.74% (n = 340,000); inhibition, % at 5 µM; Sufu-KO-LIGHT fibroblasts, Gli luciferase reporter luminescence;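 active = inhibition above about 55%, limit read from the data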;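 note: 0% = DMSO-treated cells and 100% = wells with medium but no cells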
Mdm2 MdmX PPI: human Mdm2/MdmX binding inhibition | SaOS-2 split-luciferase Mdm2/MdmX complementation, luminescence | inhibition, % at 8 µM | actives 3% (n = 330,000) | AID 485346;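 active = inhibition of at least 50% at 8 µM in the primary screen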
Target sequence (O15151 whole entry, looked up): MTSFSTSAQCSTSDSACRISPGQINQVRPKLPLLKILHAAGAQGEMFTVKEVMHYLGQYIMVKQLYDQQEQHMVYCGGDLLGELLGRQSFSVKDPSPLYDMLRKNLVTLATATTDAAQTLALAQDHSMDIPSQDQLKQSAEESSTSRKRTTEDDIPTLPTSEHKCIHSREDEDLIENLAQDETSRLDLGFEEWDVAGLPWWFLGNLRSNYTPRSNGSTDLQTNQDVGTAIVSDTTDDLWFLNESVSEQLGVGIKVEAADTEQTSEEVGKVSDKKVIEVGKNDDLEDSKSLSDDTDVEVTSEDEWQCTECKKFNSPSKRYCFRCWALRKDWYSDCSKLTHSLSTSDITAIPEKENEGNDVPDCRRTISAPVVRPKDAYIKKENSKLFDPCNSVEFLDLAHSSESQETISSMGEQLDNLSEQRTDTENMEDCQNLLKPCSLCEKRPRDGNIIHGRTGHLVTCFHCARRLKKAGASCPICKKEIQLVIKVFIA
Target sequence (Q00987 whole entry, looked up): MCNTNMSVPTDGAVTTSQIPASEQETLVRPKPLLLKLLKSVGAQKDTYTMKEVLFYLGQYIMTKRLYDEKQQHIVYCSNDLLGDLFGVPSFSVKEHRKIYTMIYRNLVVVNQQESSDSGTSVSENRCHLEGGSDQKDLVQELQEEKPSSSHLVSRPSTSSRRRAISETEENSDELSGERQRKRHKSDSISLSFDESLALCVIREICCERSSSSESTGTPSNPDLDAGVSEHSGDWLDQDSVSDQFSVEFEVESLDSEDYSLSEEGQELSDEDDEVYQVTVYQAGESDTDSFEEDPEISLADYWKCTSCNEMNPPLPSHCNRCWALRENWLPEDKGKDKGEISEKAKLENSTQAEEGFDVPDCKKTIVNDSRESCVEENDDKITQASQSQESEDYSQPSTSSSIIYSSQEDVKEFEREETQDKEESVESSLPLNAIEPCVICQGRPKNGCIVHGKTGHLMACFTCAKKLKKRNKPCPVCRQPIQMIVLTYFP
697 NFkB inh: inhibitors of the PMA/ionomycin-induced NF-kB reporter in 697 B cells; 697 B-cell NF-kB luciferase reporter, 16 h; inhibition, % at 4 µM; actives 0.33% (n = 330,000); in the data active = inhibition above about 35%
Mdm2 MdmX conf: human Mdm2/MdmX binding inhibition, confirmed. shares compounds with Mdm2 MdmX PPI. inhibition, % at 8 µM. luminescent assay. actives 55% (n = 10,000); in the data active = inhibition above about 40%
Full FLuc ctr: counter-screen for Mdm2/MdmX inhibitors: full-length luciferase. AID 504607. actives 77% (n = 6,200). inhibition, % at 8 µM. shares compounds with Mdm2 MdmX PPI. SaOS-2 full-length luciferase counterscreen, luminescence;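 active = mean inhibition at 8 µM reaching about 37%, which flags the compound as non-specific, limit read from the data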;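 note: p53-null SaOS-2 cells with luciferase driven by a doxycycline-inducible promoter; compound on cells about two nights before reading with doxycycline added after day one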
An asterisk follows results filed as active; . = no result given. This is a sample that favours compounds with a hit; in the whole collection about 4% have one here.

SMILES	Beta apoptosis	Jurkat NFkB inh	Gli-Sufu antag	Mdm2 MdmX PPI	697 NFkB inh	Mdm2 MdmX conf	Full FLuc ctr
Cc1cc(C(=O)OCC(=O)Nc2c(F)cccc2F)c(C)n1-c1ccccc1	-1.4	-22.5	-8.8	-14.5	6.8	.	.
Cc1[nH]c2ccc(C(=O)N3CCN(c4cccc(Cl)c4)CC3)cc2c1C	-0.1	17.0	39.6	50.6*	-5.7	56.5*	55.8*
O=[N+]([O-])c1ccc(NC(=S)N2CCc3ccccc32)cc1	1.9	4.5	-14.2	21.6	-32.8	.	.
Cc1ccc(-n2c(SC3CCOC3=O)nc3ccccc3c2=O)cc1 (centres undefined)	-1.0	2.2	.	15.1	12.9	.	.
Cn1c(NC(=O)/C=C\c2ccccc2)cc(=O)n(C)c1=O	-2.5	-27.2	-33.1	-98.0	-39.6	.	.
O=C(CCl)Nc1ccc(Oc2cnc3ccccc3n2)cc1	-3.8	12.3	0.6	67.4*	30.4	49.5*	14.2
CCNc1nc(NC(C)CC)nc(Oc2ccc(OCC)nn2)n1 (centres undefined)	2.8	-5.6	21.2	54.2*	31.7	3.8	.
Cc1c(Cl)cnc(NC(=O)COC(=O)[C@@H](NC(=O)c2ccco2)C(C)C)c1Cl	-2.5	4.6	-5.5	24.6	13.8	.	.
CS(=O)(=O)c1ncc(Cl)c(C(=O)Nc2ccc3ccccc3c2)n1	.	.	12.5	.	.	.	.
CCC[C@@H](CN[C@@H](CNC)[C@H](C)CC)NCC1CCC(C(C)(C)C)CC1 (some centres undefined)	62.4	12.8	1.7	99.3*	11.9	99.8*	2.5
CC(C)=N/N=c1\scc(C)n1Cc1ccco1	-3.4	-2.5	-10.6	1.7	-3.5	.	.
O=C(NCC1CCCO1)/C(=C\c1cccc([N+](=O)[O-])c1)NC(=O)c1ccccc1 (centres undefined)	-0.4	-0.5	6.2	16.9	6.7	.	.
CCCCNC1C(CC)C(CCC)C(C#N)(C#N)C1(C#N)C#N (centres undefined)	-13.8	37.0	-17.2	60.5*	33.3	30.9	55.9*
N=C1C(c2nc3ccccc3s2)=C(O)CN1NC(=O)c1ccccc1[N+](=O)[O-]	-1.4	0.1	-5.1	54.4*	22.2	1.4	.
O=C(CCCCn1c(=O)c2ccccc2n(Cc2ccc(F)cc2Cl)c1=O)NCc1ccco1	-4.0	17.5	3.2	53.7*	-17.5	25.4	.
C=CCNc1sc(C(=O)c2ccc(C)cc2)c(N)c1C#N	-1.5	5.7	-3.9	22.0	11.4	.	.
COc1cc2nc(NC(=O)c3ccc(F)cc3Cl)sc(=O)c2cc1OC	-9.2	-11.7	-4.6	29.0	13.1	.	.
N#Cc1c(NC(=O)CSc2ncc(-c3ccccc3)n2CC2CCCO2)sc2c1CCCC2 (centres undefined)	6.8	-18.1	5.8	76.1*	-188.0	41.7*	67.2*
O=C(NCc1nc(-c2ccc(C(F)(F)F)cc2)no1)Nc1ccc(OC(F)(F)F)cc1	0.1	12.1	0.7	89.1*	5.2	28.2	.
Cc1ccccc1-c1nnc(SCc2ccccc2)o1	.	-89.1	-101.8	-94.8	-71.8	.	.
O=C1NC[C@H](c2ccccc2)OC(=O)[C@@H](Cc2ccc(F)cc2)CC/C=C/C[C@H]1CC(=O)N(CCO)Cc1ccccc1	3.7	0.4	19.3	78.2*	17.7	50.5*	62.2*
O=[N+]([O-])c1cc(S(=O)(=O)N2CCCCC2)ccc1NCCCN1CCOCC1	3.7	5.0	0.8	6.6	3.8	.	.
CCC(=O)OCC(=O)c1cc(C)n(-c2ccc(Br)cc2)c1C	-7.5	4.3	-10.5	-4.4	3.1	.	.
COC(=O)c1ccc(CSc2nnc(Nc3ccccc3OC)s2)o1	-4.3	27.7	-3.7	61.7*	-6.7	57.4*	83.8*
CCN(CC(=O)Nc1ccc(NC(C)=O)cc1)C(=O)c1cccc(N2C(=O)c3ccccc3C2=O)c1	.	.	1.2	.	.	.	.
SMILES	Beta apoptosis	Jurkat NFkB inh	Gli-Sufu antag	Mdm2 MdmX PPI	697 NFkB inh	Mdm2 MdmX conf	Full FLuc ctr
Cc1nc([N+](=O)[O-])cn1CC(O)c1ccc(F)cc1 (centres undefined)	-0.5	1.1	-5.3	1.0	1.5	.	.
Cc1cc(C)n(-c2ncccc2[N+](=O)[O-])n1	3.7	5.1	2.1	19.6	-0.1	.	.
CCNNC(=O)C(O)(c1cccc(C)c1)c1cccc(C)c1	.	2.5	-4.3	26.8	1.8	.	.
Cc1ccc(C)c(Cn2c3ccccc3c3cnn(CC(=O)NCCCN4CCCCC4)c(=O)c32)c1	8.3	-14.0	5.0	92.0*	-20.9	47.7*	48.4*
Cc1ccnc(NS(=O)(=O)c2cccc([N+](=O)[O-])c2)c1	-2.5	3.1	-29.9	-2.2	11.4	.	.
Cc1cccc(NC(=O)c2nc[nH]c2C(=O)NCCCCCCNC(=O)c2[nH]cnc2C(=O)Nc2cccc(C)c2)c1	-1.2	0.1	-3.4	70.7*	6.4	-21.7	.
Cc1cccc(N(Cc2cc(=O)[nH]c3ccccc23)C(=O)CCl)c1	-16.0	6.7	9.5	100.3*	-55.2	100.2*	56.1*
C=CCN(c1ccccc1)S(=O)(=O)c1cccc(C(=O)NC2CCN(Cc3ccccc3)CC2)c1	11.9	48.3	41.1	60.1*	-50.2	39.4	.
COc1ccc(NC(=O)Cc2ccc(C)cc2)c([N+](=O)[O-])c1	-2.9	.	-4.0	.	.	.	.
Cn1c(/C=C/c2ccc(Cl)cc2)c([N+](=O)[O-])c(=O)n(C)c1=O	-5.2	2.9	0.1	64.0*	-31.9	43.9*	37.1*
Cc1cc(=O)[nH]c(N=N/C(=N/Nc2ccc(O)cc2)c2ccccc2)n1	11.0	-37.4	15.9	-1.1	-48.2	.	.
Cc1ccc(NC(=O)CSc2ccc(-c3ccc(-n4cccn4)cc3)nn2)c(C)c1	-3.0	-5.8	-14.9	37.3	12.6	.	.
CC(=O)Nc1ccc(NC2=Nc3ccccc3N3C2=Nc2c(c(C)nn2-c2ccccc2)C3c2ccccc2)cc1 (centres undefined)	57.8	37.6	60.4*	84.1*	-2.3	89.7*	32.1
COc1ccccc1NS(=O)(=O)c1cc([N+](=O)[O-])ccc1N/N=C/c1c[nH]c2ccccc12	4.6	-9.1	8.2	71.8*	-5.1	25.3	.
CCn1c(=O)[nH]c2cc(Cl)c(Cl)cc21	-1.4	8.2	2.3	36.8	6.4	.	.
